Gal4-VP16 FLuc: Gal4-VP16 reporter inhibition counter-screen. 310,000 tested, 3.5% active. Drosophila S2 Gal4-VP16 UAS-luciferase, luminescence, 20 h. Potency, µM (series often up to 53.6 µM), for inactives: at the highest dose activity, negative = inhibition, usual class: inhibitors;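 note: Gal4-VP16 expression switched on by copper sulfate through the metallothionein promoter; potency is the fitted concentration of half-maximal effect; % is set by controls: 0 for no effect and ±100 for the full control effect; nearly all actives have a fitted effect of over 50% in size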
RORgamma inh: blocks mouse ROR gamma transcriptional activity | P51450 | Drosophila S2 Gal4-RORgamma UAS-luciferase reporter, 20 h | 310,000 tested, 5.4% active | Potency, µM (series often up to 53.6 µM), without a hit: at the top dose activity change, negative = inhibition, hits mostly inhibitors; note: potency is the fitted concentration of half-maximal effect; % is set by controls: 0 for no effect and ±100 for the full control effect; nearly all actives have a fitted effect of over 60% in size
Target sequence (P51450 whole entry, looked up, the tested form may be a part): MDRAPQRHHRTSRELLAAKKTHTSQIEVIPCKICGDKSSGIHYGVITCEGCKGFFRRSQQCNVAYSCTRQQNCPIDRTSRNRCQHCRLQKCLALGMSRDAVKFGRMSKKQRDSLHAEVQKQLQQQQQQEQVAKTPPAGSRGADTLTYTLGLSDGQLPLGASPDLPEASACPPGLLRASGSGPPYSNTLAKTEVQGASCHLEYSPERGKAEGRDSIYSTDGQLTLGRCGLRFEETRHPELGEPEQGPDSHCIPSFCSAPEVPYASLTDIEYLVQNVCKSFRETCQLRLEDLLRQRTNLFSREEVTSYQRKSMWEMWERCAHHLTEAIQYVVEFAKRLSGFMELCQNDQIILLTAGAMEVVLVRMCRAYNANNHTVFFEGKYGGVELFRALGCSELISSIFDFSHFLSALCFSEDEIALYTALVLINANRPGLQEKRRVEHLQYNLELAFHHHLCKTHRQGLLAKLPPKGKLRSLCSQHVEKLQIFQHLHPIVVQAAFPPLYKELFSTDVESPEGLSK
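ROR gamma transcriptional activity was tracked as Gal4-UAS luciferase output in stably transfected Drosophila Schneider cells, with compound added 1 hr before 700 uM copper sulfate induction and a 20 hr ambient-temperature incubation.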
Giardia killer: kills Giardia lamblia | Giardia lamblia trophozoite viability | activity change, % at 7.66 µM, hits read low | 340,000 tested, 0.15% active; in the data active = activity change below about -80%; inconclusive = between about -30% and that limit;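 note: parasites exposed to compound for two days anaerobically before the ATP read; % is set by controls: 0 for no effect and ±100 for the full control effect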
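Media and compound were dispensed first, then trophozoites at 100 cells/well; plates sat 48 hrs at 37 deg C without oxygen before ATP luminescence reagent was added and read after 15-30 min at room temperature.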
MCF10A rereplic: induces DNA re-replication in MCF 10a normal breast cells; MCF 10A DNA re-replication, Hoechst nuclear intensity, 48 h; Potency, µM (top dose mostly 46.1 µM), without a hit: top-dose activity, positive = re-replication, actives largely listed as activators; 350,000 tested, 2.9% active; AID 624296; note: potency is the fitted concentration of half-maximal effect; % of control where 0% means no effect; nearly all actives have a fitted effect of over 50% in size
SW480 rerep: inducers of DNA re-replication in SW480 colon cancer cells. SW480 DNA re-replication, Hoechst DNA content imaging, 48 h. Potency, µM (top dose mostly 46.1 µM), without a hit: top-dose re-replication activation, actives largely listed as activators. 340,000 tested, 1.8% active. AID 624297; note: potency is the fitted concentration of half-maximal effect; % of control where 0% means no effect; nearly all actives have a fitted effect of over 55% in size
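Image-based read-out: total Hoechst fluorescence of nuclei (405 nm excitation, 500-530 nm emission), with hits raising the fraction of high-intensity nuclei. SW480 colon cells incubated 48 hr with compounds at 37 C.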
BCR signal inh: inhibitors of chronic active B-cell receptor signaling; ABC-DLBCL IkBa-CBG/CBR reporter, luminescence ratio, 4 h; Potency, µM (highest dose often 46.1 µM), without a hit: at the top dose activity change, negative = inhibition, actives largely listed as inhibitors; 340,000 tested, 0.05% active; AID 493014; active = well fitted inhibition curve with a large enough effect in the signal ratio, with a control signal flat, not every such curve was filed as active; inconclusive = small, poorly fitted or top-dose-only effect, or effect the other way, or a change in a side signal; the % refers to the signal ratio;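 note: potency is the fitted concentration of half-maximal effect; plate controls were basal doxycycline-induced cells for no effect and cells given 10 µM MG132 for full effect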
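Concentration-response series (up to 46 uM) were applied to TMD8 dual-reporter cells for 4 h at 37C with doxycycline. Green/red ratio, after filter-overlap correction, defined %Activity; red signal alone was normalised to basal cells and zero luminescence.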
The depositor's hits bear a star; ? = inconclusive; . = no result shown; [ ] = dose if it differs, or a comment. The list is not random: actives were taken first. Their share in the collection is about 8.3%. Unless noted, calls come from the whole dose curve; as a rule, active = well fitted curve in the direction sought with a large enough effect; inconclusive = small, poorly fitted or top-dose-only effect, or another doubt; inactive = no such curve, though single readings can be large; an effect the other way counts as inactive or inconclusive.

SMILES	Gal4-VP16 FLuc	RORgamma inh	Giardia killer	MCF10A rereplic	SW480 rerep	BCR signal inh
O=C(O)/C=C/C(=O)Nc1ccc(Oc2ccccc2)cc1	0%	12%	-20	-37%	-4%	?
COc1ccc2ccccc2c1/C=N\NC(=O)c1cccnc1	.	.	23	18µM*	3.7µM*	.
COc1cc(OC)c(NC(=S)Nc2cc(Cl)cc(Cl)c2)cc1Cl	?	13µM*	2	?	0%	?
O=c1[nH]n(-c2ccccc2)c(=O)cc1Cl	.	.	-9	9%	1%	.
CCOC(=O)c1ccc(CSC(=N)N)o1	-4%	1%	-20	?	21µM*	?
COc1cccc(CNc2cc(CSc3ccc(Cl)cc3)nc(C)n2)c1	13%	-10%	7	3%	0%	?
COc1ccc(S(=O)(=O)N(C)CC(=O)Nc2c(F)cccc2F)cc1	?	-37%	18	8.2µM*	18µM*	0%
Cc1ccccc1-c1nnc(SCCC(=O)N2CCOCC2)o1	-21%	-37%	-10	-6%	-4%	10%
Cn1c(N2CCOCC2)c(C#N)c2ccccc21	-14%	8%	21	10%	-3%	-1%
COc1ccc([C@@H]2[C@@H]3C(=O)N(C(C)(C)C)C(=O)[C@@H]3[C@]3(Cc4ccccc4)C(=O)N(c4ccc(C)cc4)C(=O)N23)cc1	.	.	-6	9%	-2%	1%
Cc1cc2cc(CN(CC3CCCO3)C(=S)Nc3ccccc3)c(=O)[nH]c2cc1C (configuration not stated)	4%	-9%[10 µM]	9	10µM*	?	7%
CCCCNC(=S)N=Nc1c(O)n(Cc2ccccc2)c2ccccc12	6.3µM*	6.3µM*	-3	?	7%	-1%
COc1ccc(C(=O)CSC2=NS(=O)(=O)c3cc(Cl)ccc3N2)cc1	.	.	18	-6%	-6%	-6%
O=C1CC(C(=O)N2CCCc3ccccc32)CN1c1ccc(Cl)cc1 (configuration not stated)	27%	31%	0	13%	-5%	17%
CN(C)c1ccc(/C=N/NC(=O)c2ccccc2)cc1	-24%	?	-9	23%	12%	?
NNc1nnc2c3cc(F)ccc3n(CCc3ccccc3)c2n1	-4%	?	-18	?	4.1µM*	-3%
CCOC(=O)c1ccc(NC2=CC(=O)C(=O)c3ccccc32)cc1	?	?	-12	13µM*	?	?
CN(C)c1ccc(N2C(=NC(=O)C3CCCO3)SC3CS(=O)(=O)CC32)cc1 (configuration not stated)	?	28%	6	2%	?	-1%
O=C1C=C(c2c(O)ccc3ccccc23)c2ccccc2C1=O	.	.	-24	17%	18µM*	.
O=C(Nc1cccc(-c2ccc(N3CCCCC3)nn2)c1)C(F)(F)F	10µM*	6.3µM*	?	2%	-11%	?
CC(C)C(=O)Nc1ccc(-c2nc3cccnc3o2)cc1	?	43%	-22	?	-14%	?
CCOc1ccc2nc(NC(=O)CC3Oc4ccccc4NC3=O)sc2c1 (configuration not stated)	-2%	22%	3	4%	?	?
COCC(C)(C)COS(N)(=O)=O	2%	3%	24	6%	-1%	-6%
C/C(=N\OC(=O)c1c(-c2ccccc2Cl)noc1C)c1ccncc1	-7%	-24%	-4	-8%	1%	4%
COc1ccc(NC(=S)N2CCN(c3ccc([N+](=O)[O-])cc3)CC2)cc1OC	7.1µM*	?	-19	?	-2%	2%
O=C1CC(c2ccc(F)cc2)CC2=C1C(c1ccc([N+](=O)[O-])o1)Nc1ccccc1N2 (configuration not stated)	32%	?	-90*	23%	?	?
Clc1ccc2nc(-c3ccccn3)c(Nc3ccc4c(c3)OCO4)n2c1	?	7.9µM*	9	-5%	-5%	-8%
COc1ccccc1NC(=O)C1=C(C)Nc2ncnn2C1c1ccccc1C (configuration not stated)	-4%	18%	0	-188%[0.0737 µM]	4.1µM*	1%
CCc1ccccc1NC(=O)c1ccc(S(=O)(=O)NCC2CCCO2)cc1 (configuration not stated)	-3%	3%	15	9%	-4%	2%

Compound activity from PubChem.
